The entries come from a sample that favours hits as a whole.
Cruzain inh Det: cruzain (T. cruzi) inhibition with detergent. 200,000 tested, 0.43% active. purified cruzain, Z-FR-AMC fluorescence, 0.01% Triton. P25779. AID 1478. Potency, µM, for the others: max response, negative = inhibition, actives largely listed as inhibitors;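 further: plate controls were neutral wells for no effect and buffer without enzyme for full effect; nearly all actives have a fitted effect of over 40% in size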
Target sequence (P25779 123-467 limits assumed): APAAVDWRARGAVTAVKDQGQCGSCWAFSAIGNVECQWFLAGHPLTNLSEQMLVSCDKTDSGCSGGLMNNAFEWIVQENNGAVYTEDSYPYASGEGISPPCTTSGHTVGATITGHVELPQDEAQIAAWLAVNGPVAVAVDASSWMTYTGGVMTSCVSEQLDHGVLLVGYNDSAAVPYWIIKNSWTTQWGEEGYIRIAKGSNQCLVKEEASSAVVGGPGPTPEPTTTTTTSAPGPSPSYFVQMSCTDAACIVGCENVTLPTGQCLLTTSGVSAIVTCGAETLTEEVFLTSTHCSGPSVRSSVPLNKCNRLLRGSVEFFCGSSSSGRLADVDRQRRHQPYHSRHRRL
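Detergent-containing arm of a paired screen for aggregation-based inhibition: 0.01% Triton X-100 present. Cruzain at 1.5 nM cleaved 2 uM Z-FR-AMC at pH 5.5 with 5 mM DTT; AMC fluorescence gain over 60 s measured activity.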
NS1 inh: inhibitors of influenza NS1 protein function. Potency, µM (doses to about 46.1 µM), for the others: top-dose activity, positive = more growth. AID 2326. 270,000 tested, 0.4% active; calls by dose curve; further: actives are rising curves; nearly all actives have a fitted effect of over 50% in size
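OD600 was taken as the measure of yeast growth restored by compound in an NS1-expressing S. cerevisiae strain. Cells had been washed out of glucose medium and diluted 1:100 into galactose -URA medium, pH 6.0.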
Cruzain noTriton: inhibitors of Trypanosoma cruzi cruzain without detergent. P25779. purified cruzain, Z-FR-AMC fluorescence, no detergent. Potency, µM, for inactives: max response, negative = inhibition, most hits filed as inhibitors. 200,000 tested, 2.3% active. AID 1476;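 further: plate controls were enzyme without inhibitor for no effect and buffer without enzyme for full effect; nearly all actives have a fitted effect of over 40% in size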
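Purified cruzain at 1.5 nM, pre-incubated 15 min with compound at room temperature in 100 mM sodium acetate pH 5.5, 5 mM DTT, 0.00005% Triton X-100. Reaction started with 2 uM Z-FR-AMC; AMC fluorescence increase over 60 s gives rate.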
An asterisk follows results filed as active; ? = inconclusive; . = no result shown. Unless noted, the call rests on the fitted dose curve; in most records, active means well fitted curve in the direction sought with a large enough effect; inconclusive means small, poorly fitted or top-dose-only effect, or another doubt; inactive means no such curve, though single readings can be large; an effect the other way counts as inactive or inconclusive. Potency means the concentration at half of the fitted maximal effect.

SMILES | Cruzain inh Det | NS1 inh | Cruzain noTriton
COc1ccc(C(=O)N/N=C/c2sc(N3CCOCC3)nc2-c2ccccc2)cc1OC | . | -6% | .
O=C(NCc1cccc(Cl)c1)c1ccc2c(Cl)c3c(nc2c1)CCCC3 | 0% | . | -21%
COc1ccc(/C=N/OC/C(O)=C(\C#N)c2nc3ccccc3[nH]2)cc1 | 2% | 9% | -29%
O=C(CNC(=O)C1CCCCC1)OCc1cc(=O)oc2ccc3ccccc3c12 | 3.2µM* | 5% | -20%
CCc1cccc(C)c1NC(=O)Cn1ccn(Cc2ccc(Cl)cc2)c(=O)c1=O | 0% | . | 7%
Cc1ccc(N2C(=O)CS(=O)(=O)C23C(=O)N(Cc2cccc(F)c2)c2ccccc23)cc1Cl (configuration not stated) | -5% | . | 2µM*
Cc1ccc(CNC(=O)Cn2c(=O)cc(C(F)(F)F)c3c(C)nn(C)c32)cc1 | -2% | . | -1%
O=C(CNC(=O)c1ccccc1F)OC(C(=O)Nc1cc(C(F)(F)F)ccc1Cl)c1ccccc1 (configuration not stated) | 5µM* | 5% | 7.9µM*
CCOC(=O)c1sc(NC(=O)CSc2nc3c(c(=O)n2-c2ccc(F)cc2)SCC3)c(C(=O)OCC)c1C | -3% | 8% | 25µM*
COc1ccc(NC(=O)CCC2CCCC2)cc1OC | 1% | -49% | 2%
Cc1ccc(NC(=O)C2CC(=O)N/C(=N/N=C/c3ccco3)S2)cc1C (configuration not stated) | -3% | ? | 13µM*
CCCCOCCCNC(=S)Nc1ccc(S(=O)(=O)N2CCOCC2)cc1 | . | 1% | .
NC(=S)N/N=C\c1c[nH]c2ccccc12 | 0.71µM* | -1% | 0.32µM*
COc1ccc(NC(=O)CN2C(=O)C(C)(C)c3cc(S(=O)(=O)N4CCCCC4)ccc32)cc1Cl | -3% | . | 9%
Cc1cccc2nc(-c3cccc(NS(=O)(=O)c4ccccc4)c3)cn12 | -7% | . | 7%
COc1ccc(-n2nnnc2SCC(=O)Nc2ccc(OC)cc2OC)cc1 | . | -7% | .
C=CC(=C)C | 3% | . | -5%
Fc1ccc(NC(=S)N2CCN(c3cccc(C(F)(F)F)c3)CC2)cc1 | -6% | 2% | -2%
N/N=C1/CC(=O)NC(=O)N1 | 0% | 1% | -6%
NC(=O)[C@@H]1[C@@H]2C(=O)N(c3ccc(F)cc3)C(=O)[C@@H]2[C@H]2C=Cc3ccccc3N21 | . | 9% | .
Cc1ccc2[nH]c(-c3ccc(F)cc3F)cc(=O)c2c1 | 3% | . | -3%
C=CCOC(=O)N[C@H](c1cccc(C(F)(F)F)c1)C(C(C)=O)C(C)=O | 2% | . | -3%
CC1CC2(C)Oc3ccccc3C3OCC1(COC(=O)Nc1ccccc1)C(C)C32 (configuration not stated) | 3% | . | -4%
Cc1ccc(-c2onc(C)c2C)cc1S(=O)(=O)NCc1ccc(N(C)C)cc1 | -4% | . | -6%
O=C(NCCCc1nc2ccccc2n1Cc1ccc(Cl)cc1)C1CCCCC1 | -10% | . | 6%
SMILES | Cruzain inh Det | NS1 inh | Cruzain noTriton
Cc1ccc2cc(C#N)c(SCC(=O)NNC(=O)Cc3ccccc3)nc2c1 | -3% | 23% | 10µM*
Cc1ccc(-c2csc(NC(=O)C3CCN(S(=O)(=O)c4cccs4)CC3)n2)cc1 | -4% | 13% | ?
Cc1ccc(C)c(CNC(=O)c2sc3ncnc(N(C)C4CCCCC4)c3c2C)c1 | 1% | . | -2%
O=C(c1ccc2c(c1)N(Cc1cccc(Cl)c1)C(=O)c1ccccc1S2(=O)=O)N1CCN(c2cccc(C(F)(F)F)c2)CC1 | -2% | . | 5µM*
Cc1ccc2c(c1)N(C(=O)Nc1cccc3c1CCCC3)CCO2 | -1% | . | 8%
CC(C)c1ccc(NC(=O)c2ccc(NC(=O)CCS(=O)(=O)c3cccs3)cc2)cc1 | -4% | . | 32µM*
Cc1ccc(C)c(CN2C(=O)C3(c4ccccc42)N(c2cccc(C(F)(F)F)c2)C(=O)CS3(=O)=O)c1 (configuration not stated) | -6% | . | 1.3µM*
COc1ccc([N+](=O)[O-])cc1COc1cc(C)cc2oc(=O)cc(-c3ccccc3)c12 | 0% | 5% | 32µM*
COc1ccc(C(=O)N2CCC3(CCN(C)CC3)CC2)cc1 | -1% | . | -8%
COCCn1c(=O)c(-c2ccc(F)cc2)nc2cnc(N3CCOCC3)nc21 | -2% | . | -2%
COCOc1c2c(c(OCOC)c3c(OCOC)cccc13)/C(=N/NS(C)(=O)=O)C1=C2CCCC1 | 2% | . | -8%
CCOc1cccc(NC(=O)CSc2nc(C)c3c(c2C#N)CCCC3)c1 | 4% | -2% | 7.9µM*
COc1cc(C)ccc1OCCSc1nc2ccc(NC(=O)c3ccccc3F)cc2s1 | 0% | . | -3%
O=C(CSc1nnc(-c2c[nH]c3ccccc23)o1)c1ccc(-c2ccccc2)cc1 | -1% | ? | 5µM*
CCS(=O)(=O)c1nc(S(=O)(=O)c2ccc(Cl)cc2)c(NCc2ccc(Cl)cc2)s1 | -2% | . | ?
COc1ccc(C(=O)Nc2ccc(C(=O)OCC(=O)c3cccc4ccccc34)cc2)cc1 | 0% | -6% | 1.6µM*
COC(=O)c1c(-c2cccs2)csc1NC(=O)COc1ccc(C)cc1 | 0% | . | -17%
CCCCN(CC)CCCNC(=O)c1sc2nc(C)cc(C)c2c1-n1cccc1 | -3% | . | 6%
Cc1cccc2c1Oc1ccccc1[C@@H]2NC(=O)c1ccc([N+](=O)[O-])cc1 | -1% | 6% | -3%
COC(=O)c1ccc(-c2ncc(-c3cccc4ccccc34)o2)cc1 | 20µM* | 2% | ?
O=S(=O)(Nc1ccc(N2CCOCC2)cc1)c1ccccc1 | 2% | 5% | 0%
CCOC(=O)c1cccc(NC(=O)CN2C(=O)c3ccccc3Sc3ncccc32)c1 | -8% | . | ?
O=S(=O)(c1ccccc1)c1nc(-c2ccco2)oc1NCc1ccccc1 | 22µM* | 3% | 25µM*
CC[C@H]1C(c2cccc(Cl)c2)=NN(c2ccccc2)[C@@H]1CO | 1% | . | -11%
Cc1cc(C)cc(-n2nnnc2SCC(=O)Nc2nc(-c3ccc(Cl)cc3)cs2)c1 | 4% | 1% | 6.3µM*
SMILES | Cruzain inh Det | NS1 inh | Cruzain noTriton
Cc1ccccc1OCc1nnc(SCC(=O)Nc2ccc3nc(SCC(=O)Nc4ccccc4)sc3c2)n1C | 0% | 2% | 25µM*
COC(=O)CSc1nnc([C@H](CC(C)C)NC(=O)OC(C)(C)C)o1 | ? | -1% | -24%
Cc1ccc2c(c1)c(=O)c(C(=O)c1ccc3c(c1)OCO3)cn2Cc1ccc(Cl)cc1 | -1% | . | ?
O=C1CC(/C=C/c2ccccc2)(C(=O)NC2CCCC2)N1c1ccc(S(=O)(=O)N2CCCC2)cc1 (configuration not stated) | 3% | 24% | ?
Cc1ccc2occ(CC(=O)N(Cc3ccc(C(C)C)cc3)C3CCS(=O)(=O)C3)c2c1 (configuration not stated) | -13% | . | ?
O=C(CSC1=NCCN1)C1COc2ccccc2O1 (configuration not stated) | 1% | 8% | 1.3µM*
Cc1cccc(CSc2nc3ccncc3n2CC(=O)Nc2ccc(C)c(C)c2)c1 | -3% | 25% | 5%
CCCNC(=O)c1cc(-c2ccc(O)cc2)on1 | . | -35% | .
CCn1c(-c2cc(Br)cc(OC)c2O)nc2cc(S(=O)(=O)N(C)C)ccc21 | -5% | -8% | 20µM*

High-throughput results (PubChem)
